HepG2 viability: counter-screen for TGF-b inhibitors: cytotoxicity in HepG2 cells. HepG2 CAGA-GFP viability, ATP luminescence, 18 h. Potency, µM (titrated, usually from 46.1 µM), most hits filed as cytotoxic. 410,000 tested, 0.76% active
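CellTiter-Glo luminescence gave cytotoxicity after 18 hours at 37 degrees C. The cells were HepG2 CAGA-GFP in 1% FBS DMEM, stimulated with 500 pg/mL TGF-beta after compound addition. %Activity was normalised to no-cell wells (complete cell-killing) and DMSO (no toxicity), and curves were fitted and classified.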
TGFb inhibitor: TGF-b pathway inhibition | HepG2 CAGA-GFP TGF-b/SMAD3 reporter, GFP fluorescence, 18 h; TGF-beta stimulated, 500 pg/mL final | Potency, µM (titrated, usually from 46.1 µM), hits mostly inhibitors | 410,000 tested, 1.2% active; note: nearly all actives have a fitted effect of over 65% in size
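Read-out: total well GFP (ex488/em500-530) summed from mean per-cell fluorescence. Cells: HEPG2 CAGA-GFP, 1% FBS DMEM, 18 h at 37 degrees C with 500 pg/mL final TGF-beta. Unstimulated wells served as the full-inhibition control; stimulated DMSO wells = 0%.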
RORg inh: inhibitors of mouse ROR gamma transcriptional activity; P51450; Drosophila S2 Gal4-RORgamma UAS-luciferase reporter, 20 h; Potency, µM (titrated, usually from 53.6 µM), actives largely listed as inhibitors; 310,000 tested, 5.4% active; note: nearly all actives have a fitted effect of over 60% in size
Target sequence (P51450 whole entry, looked up, the tested form may be a part): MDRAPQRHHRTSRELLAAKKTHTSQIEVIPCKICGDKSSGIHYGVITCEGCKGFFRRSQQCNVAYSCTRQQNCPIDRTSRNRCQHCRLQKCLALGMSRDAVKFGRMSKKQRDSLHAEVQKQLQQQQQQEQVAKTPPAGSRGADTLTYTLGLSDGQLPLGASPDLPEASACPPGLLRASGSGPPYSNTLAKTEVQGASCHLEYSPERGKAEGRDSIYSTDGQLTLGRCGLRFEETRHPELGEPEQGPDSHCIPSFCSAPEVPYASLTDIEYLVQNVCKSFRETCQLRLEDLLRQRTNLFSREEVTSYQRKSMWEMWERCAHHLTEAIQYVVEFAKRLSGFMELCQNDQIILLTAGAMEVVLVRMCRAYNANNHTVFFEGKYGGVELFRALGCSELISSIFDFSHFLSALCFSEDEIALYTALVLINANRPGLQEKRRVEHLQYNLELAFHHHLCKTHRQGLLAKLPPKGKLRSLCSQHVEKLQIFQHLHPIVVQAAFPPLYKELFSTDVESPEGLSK
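Using a luciferase readout, inhibitors were identified by reduced reporter activity in Drosophila cells coexpressing a copper-inducible Gal4–ROR gamma fusion and UAS-driven Photinus luciferase, incubated 20 hr after 700 uM copper sulfate.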
S2 tox: cell viability loss in ATXN counter-screen. S2 cells (HEK-293 line with an ATXN2-luciferase reporter) viability, CellTiter-Fluor protease fluorescence, 24 h. Potency, µM (titrated, usually from 56.7 µM), actives largely listed as cytotoxic. 400,000 tested, 0.49% active; note: nearly all actives have a fitted effect of over 40% in size
Gal4-VP16 FLuc: Gal4-VP16 reporter inhibition counter-screen; Drosophila S2 Gal4-VP16 UAS-luciferase, luminescence, 20 h; AID 2546; Potency, µM (highest dose often 53.6 µM), actives largely listed as inhibitors; 310,000 tested, 3.5% active;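 note: Gal4-VP16 expression switched on by copper sulfate through the metallothionein promoter; nearly all actives have a fitted effect of over 50% in size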
ATXN2 expr inh: inhibitors of ATXN2 expression | Potency, µM (doses to about 57 µM), usual class: inhibitors | 360,000 tested, 0.72% active | HEK-293 ATXN2-luciferase reporter, luminescence, 24 h; note: nearly all actives have a fitted effect of over 55% in size
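ATXN2-luciferase reporter cells (luciferase flanked by upstream and downstream ATXN2 gene portions) were treated 24 h at 37 °C with compounds at up to 57 uM. SteadyGlo luminescence gave expression; GF-AFC fluorescence gave viability.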
A number is an active result; . = inactive; ? = inconclusive; / = no result given; ! = not active in a repeat; [ ] = dose if it differs, or a comment. In the library only some 6.3% were active in any assay of this set; here they are far more common. Calls come from the whole dose curve; as a rule, active = well fitted curve in the direction sought with a large enough effect; inconclusive = small, poorly fitted or top-dose-only effect, or another doubt; inactive = no such curve, though single readings can be large; an effect the other way counts as inactive or inconclusive.

SMILES	HepG2 viability	TGFb inhibitor	RORg inh	S2 tox	Gal4-VP16 FLuc	ATXN2 expr inh
COc1ccccc1NC(=O)c1c(NC(=O)c2cccs2)sc2c1CCC(C(C)(C)C)C2 (stereo not drawn)	.	.	/	.	/	.
CN1CCN(S(=O)(=O)c2ccc(NN)nc2)CC1	.	.	/	.	/	.
CCOc1ccc(S(=O)(=O)Nc2cc(SCC(=O)O)c(O)c3ccccc23)cc1	13µM	5µM	10µM	?	?	/
COc1ccccc1/C=C\C(=O)NCC(=O)N/N=C/c1cccc(OC)c1O	.	?	4.5µM	.	7.1µM	?
CCOC(=O)c1c(C)[nH]c(C)c1S(=O)(=O)N1CCCC(C(=O)Nc2ccccc2OCC)C1 (stereo not drawn)	.	?	/	.	/	.
Nc1c2c(nc3ccccc13)CSCC2	.	.	/	.	/	.
OC[C@H]1O[C@@H](O[C@H]2[C@@H](O)[C@@](O)(CO)O[C@@H]2CO)[C@H](O)[C@@H](O)[C@@H]1O	/	/	/	/	/	.
CC(C)CC(=O)NC(Nc1ccc([N+](=O)[O-])cc1)C(Cl)(Cl)Cl (stereo not drawn)	.	15.8µM	?	.	.	.
Cc1cccc(C)c1OCC(=O)NNC(=S)NC(=O)C1CC1	.	.	17.8µM	?	?	.
CC(NC(=O)CN1C(=O)COc2ccc(Cl)cc21)c1ccccc1 (stereo not drawn)	.	.	/	.	/	.
CN(C)Cc1nc2c(c(=O)[nH]1)C1(CCCCC1)Cc1ccccc1-2	.	.	2.51µM	.	5.01µM	.
CCN(CC)S(=O)(=O)c1ccc2c(c1)N(CC(=O)N1CCN(c3cccc(C)c3)C(C)C1)C(=O)CO2 (stereo not drawn)	.	.	/	/	/	.
CC1=NN(C(=O)Cc2ccccc2)C(O)(c2cccnc2)C1 (stereo not drawn)	.	.	6.3µM	.	7.9µM	.
Oc1cccc(/C=N/Nc2cccc3cccnc23)c1	.	.	7.1µM	?	?	.[11.3 µM]
CCNC(=O)C1CCCN(C(=O)c2cc(F)cc(F)c2)CC1 (stereo not drawn)	.	.	/	.	/	.
CC(C)(C)NC(=S)N/N=C/c1cccnc1	.	.	5.6µM	.	10µM	.
CCN1CCN(Cc2ccc(NC(=O)c3cc(NC(=O)c4cc5cccc(OC)c5o4)cc(OC)c3)cc2C(F)(F)F)CC1	18µM!	?	?	16µM	?	8.9µM!
O=C(Nc1nnc(-c2ccc3c(c2)CCCC3)o1)c1ccccc1	.	?	0.28µM	/	0.1µM	?
COc1ccc(N2Cc3cccc(C(=O)Nc4cccc(F)c4)c3C2=O)cc1	.	.	/	.	/	.
COc1cccc(NC(=O)C2CC(=O)N/C(=N/NC(=O)c3ccc(C)cc3)S2)c1 (stereo not drawn)	.	.	6.3µM	.	11µM	.
Cc1cc(C)cc(-n2c3nc4ccccc4nc3c3c(=O)n(Cc4ccco4)cnc32)c1	.	.	11µM	.	11µM	.
O=C(COC(=O)c1cccs1)NCc1ccco1	.	.	.[10 µM]	.	.	.
CCOc1ccc(-n2nc3cc(C)c(N)cc3n2)cc1	.	.	10µM	.	.	/
O=S1(=O)CC(N2CCCCC2)CN1Cc1cn(Cc2ccc(Cl)cc2)nn1 (stereo not drawn)	/	/	/	.	/	.
C[C@H]1CN([C@@H](C)CO)C(=O)CCCn2nncc2CO[C@H]1CN(C)S(=O)(=O)c1ccc2c(c1)OCCCO2	.	.	/	?	/	.
SMILES	HepG2 viability	TGFb inhibitor	RORg inh	S2 tox	Gal4-VP16 FLuc	ATXN2 expr inh
O=S1(=O)CC/C(=N\O)c2ccccc21	.	.	?	.	.	.
Cn1cnc([N+](=O)[O-])c1Oc1cccc(O)c1	.	.	.	.	13µM	.
CCNC(=S)N/N=C(\C)c1ccc2c(c1)OCCO2	.	?	2.8µM	.	7.1µM	.
C#CCN(C[C@@H]1[C@@H](OC(=O)NCc2ccco2)[C@@H](OC(=O)NCc2ccco2)Cn2c(=O)ccc(=O)n21)S(=O)(=O)c1ccc(C)cc1	.	?	/	25µM	/	14µM
Cc1cccc2sc(NC(=O)CCNS(=O)(=O)c3cccc4nonc34)nc12	20µM	?	?	.	.	.
O=C(C[C@H]1C/C=C\CC[C@H](Cc2ccc(F)cc2)C(=O)O[C@@H](c2ccccc2)CNC1=O)N[C@H](CO)Cc1ccccc1	.	?	/	?	/	.
CCCC[C@@H](C)/C=C(C)/C=C(\C)C(=O)NC1=C[C@@](O)(/C=C/C=C/C=C/C(=O)NC2=C(O)CCC2=O)[C@@H]2O[C@@H]2C1=O	/	/	0.45µM	/	1.3µM	/
Cc1c(Cl)cccc1NC(=S)NCCc1ccc(S(N)(=O)=O)cc1	.	.	.	.	.	.
CCC1=NN(C(=O)c2ccc([N+](=O)[O-])cc2)C(O)(c2ccccc2)C1 (stereo not drawn)	13µM	?	.[1.91 µM]	28µM	?	?
CC(C)(C)OC(=O)[C@H](Cc1ccccc1)NC(=O)c1nc[nH]c1C(=O)N[C@@H](CCCCN)C(=O)OC(C)(C)C	.	.	/	?	/	?
O=C(Nc1nc2ccccc2[nH]1)c1cc2ccccc2o1	.	.	2.5µM	.	7.9µM	.[11.3 µM]
Cc1[nH]n(-c2ccccc2)c(=O)c1/C=N\NC(=O)C1COc2ccccc2O1 (stereo not drawn)	.	.	0.79µM	.	1.1µM	?
CN(Cc1ccccc1)C(=O)c1ccc(NC(=O)Cc2ccc(NC(=O)C3CCCN(C(=O)c4ccccc4)C3)cc2)cc1 (stereo not drawn)	.	.	/	.	/	.
NS(=O)(=O)c1ccc(NC(=O)c2ccc(S(=O)(=O)N3CCc4ccccc43)cc2)cc1	.	?	.	?	.	/
Cc1cc2ccc(Cl)nc2nc1C	.	.	/	/	/	/
CCCCNC(=S)N=Nc1c(O)[nH]c2ccccc12	.	.	2.2µM	.	5.6µM	.
S=c1[nH]nc(CNc2ccc(Cl)cc2)n1Cc1ccccc1	.	?	3.55µM	.	.	.
Cc1cccc(NC(=O)c2nc[nH]c2C(=O)N[C@@H](C)CO)c1	.	.	/	.	/	.
CNC(=O)c1sc(N2N=C3/C(=C/c4ccccc4)CCCC3C2c2ccccc2)nc1C (stereo not drawn)	.	.	.	/	.	13µM
COCCCNc1nc2c(c(=O)n(C)c(=O)n2C)n1Cc1cccc(OC)c1	.	.	?	.	?	.
Cc1ccc(Cn2ccnc2SCC(=O)Nc2nc3ccccc3s2)cc1	.	11µM	/	/	/	/
